This is part of a sample that, as a whole, favours compounds with a hit. Of some 83,000 tested, about 20% had one in any assay.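 Negative percent growth values reflect cell death: -40 means 40% of the cells present at the start died, and -100 means all died.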 A number with no mark means an inactive call. Calls of active or inactive are those of the source. How the source made its calls: active means growth percent below 10; inactive means the rest.
Assays:
Test in all cases: NCI-60 one-dose screen, 48 h (100 = growth as untreated, 0 = no growth, -100 = all killed)
Conditions in all cases: 10 µM unless noted
[1] = system: DU-145 prostate
[2] = system: K-562 leukemia
[3] = system: MALME-3M melanoma
[4] = system: MDA-MB-231 breast
[5] = system: RXF 393 renal
[6] = system: SF-268 CNS
[7] = system: SF-295 CNS
[8] = system: SF-539 CNS
[9] = system: UACC-257 melanoma
[10] = system: M14 melanoma
[11] = system: HCT-15 colon
[12] = system: HT29 colon
[13] = system: SNB-75 CNS
[14] = system: U251 CNS
[15] = system: PC-3 prostate
[16] = system: SK-MEL-5 melanoma
[17] = system: UACC-62 melanoma
[18] = system: LOX IMVI melanoma
[19] = system: SK-MEL-28 melanoma
[20] = system: SNB-19 CNS

| Structure (SMILES) | growth [1] | growth [2] | growth [3] | growth [4] | growth [5] | growth [6] | growth [7] | growth [8] | growth [9] | growth [10] | growth [11] | growth [12] | growth [13] | growth [14] | growth [15] | growth [16] | growth [17] | growth [18] | growth [19] | growth [20] |
| --- | --- | --- | --- | --- | --- | --- | --- | --- | --- | --- | --- | --- | --- | --- | --- | --- | --- | --- | --- | --- |
| CC(=[N-])N1CCC[C@@H](Nc2c3ccccc3nc3ccccc23)C1.[Cl][Pt].[NH-]CCC[NH-] | 5.94% (active) | 19.2% | 20.7% | 46.9% | -24.3% (active) | 62.3% | 56.8% | 36.9% | 66.9% | 65.3% | 48.2% | 1.38% (active) | 3.22% (active) | 44.3% | 70.6% | -84.4% (active) | -63.3% (active) | 27.9% | 2.14% (active) | – |
| C[C@@H]1C(=O)N(C[C@H](Cc2ccccc2)N(Cc2ccccc2)Cc2ccccc2)[C@]1(Cc1ccccc1)C(=O)OC(C)(C)C | 77.6% | 51.6% | 88% | 61.9% | 68.5% | 69.8% | 40.3% | 91% | 45.1% | 75.4% | 70.9% | 46.4% | 71.3% | 49.2% | 27.9% | 45.5% | 60.6% | 62.8% | 92% | – |
| C=C(C)[C@@H]1CC[C@]2(CO)CC[C@]3(C)[C@H](CC[C@@H]4[C@@]5(C)C=C(C#N)C(=O)C(C)(C)[C@@H]5CC[C@]43C)[C@@H]12 | 18.9% | 7.75% (active) | 32.9% | 15.9% | -61.2% (active) | 25.4% | -2.71% (active) | 20.5% | 4.1% (active) | 15.8% | 3.8% (active) | 8.33% (active) | 52.1% | 9.63% (active) | 6.8% (active) | 12% | -33% (active) | – | 20.9% | – |
| C=C(C=O)C1CCC2(C(=O)O)CCC3(C)C(CCC4C5(C)CCC(O)C(C)(C)C5CCC43C)C12 (stereo not given) | -38.4% (active) | 13.6% | 1.55% (active) | 32.6% | -63.7% (active) | 24.3% | -6.97% (active) | -43.4% (active) | -46.4% (active) | – | -15.1% (active) | 3.49% (active) | 47.1% | 6.78% (active) | 20.4% | -96.9% (active) | -84.2% (active) | -74.1% (active) | -30.8% (active) | 66.3% |
| COc1ccc(-c2nc3ncccn3c2/C=C/C(=O)c2cc(OC)c(OC)c(OC)c2)cc1 | 2.9% (active) | 6.79% (active) | 61.8% | 21.1% | -24.4% (active) | 13.4% | -31.5% (active) | -87.2% (active) | 41.2% | – | 9.73% (active) | 6.11% (active) | 9.26% (active) | -16.8% (active) | 19% | -83.2% (active) | -17% (active) | 0.0444% (active) | -47.4% (active) | 10.9% |
| C=C1C(=O)O[C@H]2[C@H]1CC/C(C(=O)NCCCCCCCCNC(=O)/C1=C/CC[C@@]3(C)O[C@H]3[C@H]3OC(=O)C(=C)[C@@H]3CC1)=C\CC[C@@]1(C)O[C@@H]21 | 84.1% | 18.3% | 16.4% | 74.3% | 43.1% | 91.8% | 110% | 70.1% | 61.8% | 82.8% | 107% | 82.5% | 85.9% | 95.6% | 74.5% | 98.3% | 56.3% | 84% | 42.3% | – |
| Cc1c2c(cn1Cc1ccccc1)CCc1cn(C)nc1-2 | 111% | 58.1% | 101% | 89.5% | 83.9% | 102% | 57.7% | 83.1% | 79.3% | – | 95.1% | 98% | 95.9% | 97.2% | 71.4% | 53.5% | 70.4% | 85.2% | – | 105% |
| O=C1NCC(=O)N(Cc2ccco2)[C@H]1Cc1ccccc1 | 110% | 107% | 110% | 89.1% | 117% | 102% | 96.5% | 97.9% | 86.9% | 98.2% | 98.4% | 103% | 94.5% | 88.6% | 91% | 102% | 96.6% | 95.6% | 107% | – |
| Clc1ccc2c(NCCCN3CCN(c4nc(N5CCOCC5)nc5ccccc45)CC3)ccnc2c1 | 27.1% | -46.2% (active) | -82% (active) | -34.5% (active) | -76.6% (active) | 46.7% | -46.7% (active) | -82.7% (active) | -68.3% (active) | -80.3% (active) | -32.8% (active) | -19.2% (active) | 89.4% | -14.3% (active) | 37.5% | -96.8% (active) | -33.1% (active) | – | -85% (active) | – |
| COc1cc(C(=O)/C=C/c2c(-c3ccc(F)cc3)nc3ncccn23)cc(OC)c1OC | 31.8% | 17.9% | 50.7% | 64.4% | 13.6% | 51% | 56.4% | 28.5% | 47% | – | 43.5% | 38.2% | 59.2% | 48.2% | 47% | 30.5% | 52.2% | 36.4% | 49.2% | 88.2% |
| Nc1ccn(C2OC(F)(CO)C(O)C2F)c(=O)n1 (stereo not given) | 24.6% | 69% | 57.4% | 93.4% | 82.4% | 47.1% | 55.2% | 46.9% | 62.6% | 1.59% (active) | 63.1% | 48.3% | 68.3% | 29.8% | 50.1% | 47.4% | 49.3% | 73.1% | 74.3% | – |
| COc1ccc(OC)c(Nc2nc3nonc3nc2Nc2cc(OC)ccc2OC)c1 | 55.5% | 75.5% | 29.9% | -1.9% (active) | 14.8% | 45.6% | 77.9% | 9.98% (active) | 52.1% | – | 73.5% | 42.6% | 18.7% | 11.5% | 79.4% | 12% | 47% | 34.3% | 58.1% | 76.1% |
| CC(C)(C)N1CC(OC(N)=O)C1 | 109% | 130% | 106% | 97.7% | 29.1% | 109% | 113% | 98% | 4.43% (active) | 97.6% | 113% | 101% | 81.6% | 101% | – | 102% | 103% | 96.3% | 109% | 106% |
| COc1ccc(NC(=O)C(=O)c2c[nH]c3ccc(F)cc23)cc1 | 88.9% | 90.6% | 115% | 95.5% | 103% | 94.7% | 102% | 108% | 101% | – | 99.2% | 88.4% | 99.7% | 91% | 91.5% | 97.4% | 99.3% | 105% | 109% | 104% |
| CC(C)(C)OC(=O)N1Cc2cc3ccccc3nc2C1CO (stereo not given) | 98.6% | 133% | 120% | 96.6% | 66.5% | 102% | 92.8% | 95.7% | 19.1% | 98.7% | 118% | 101% | 76.8% | 103% | – | 96.9% | 100% | 101% | 101% | 111% |
| Cc1cc(Cc2cc(C)cc(C(C)(C)C)c2O)c(O)c(C(C)(C)C)c1 | 43.5% | 13% | 67.1% | 57.2% | 40.9% | 49.2% | 6.54% (active) | 62.4% | 59.8% | – | 21.4% | 25% | 69.3% | 32.5% | 33.9% | 48.3% | 47% | 47.5% | – | 48% |

Source: PubChem BioAssay (NCI)
